# Rows were chosen to be rich in hits. Some 10% of all compounds tested hit in one or more screens of this group.
# Six1-Eya2 blk = Six1/Eya2 interaction inhibition | AID 651725 | activity change, % (no concentration beside the values) | AlphaScreen GST-Six1/His-Eya2 binding, biochemical; stronger effect = lower value | Q15475+O00167 | 0.56% of 360,000 active; in the data active = activity change below about -65%; inconclusive = mostly about -30% to -63%; note: % is set by controls: 0 for no effect and ±100 for the full control effect
#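 GST-Six1 + His-Eya2 (5X stock: 250/500 nM); Tris pH 8.0, 300 mM NaCl, 0.05% BSA, 0.02% Tween 20; GSH donor/Ni acceptor beads; 1 h 37 °C dark; AlphaScreen readout.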
# G9a block = inhibitors of human histone lysine methyltransferase G9a; G9a H3K9 monomethylation, AlphaScreen, 2 h; Potency, µM (doses to about 102 µM), for the others: at the top dose activity, negative = inhibition, usual class: inhibitors; 8.8% of 350,000 active; note: potency is the fitted concentration of half-maximal effect; % is set by controls: 0 for no effect and ±100 for the full control effect; nearly all actives have a fitted effect of over 75% in size
# Target sequence (Q96KQ7 913-1193 limits assumed): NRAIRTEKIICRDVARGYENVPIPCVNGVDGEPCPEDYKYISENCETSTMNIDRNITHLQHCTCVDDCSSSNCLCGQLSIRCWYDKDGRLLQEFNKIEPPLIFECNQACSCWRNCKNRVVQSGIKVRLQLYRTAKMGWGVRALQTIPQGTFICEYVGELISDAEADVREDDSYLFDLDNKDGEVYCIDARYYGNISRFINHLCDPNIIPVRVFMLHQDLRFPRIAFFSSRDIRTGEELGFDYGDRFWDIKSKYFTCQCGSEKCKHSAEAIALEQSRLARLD
#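 Compounds were preincubated with 20 nM G9a for 15 min, after which biotinylated H3K9 peptide (500 nM) and SAM (20 uM) started a 2 h room-temperature reaction. Monomethylated product was quantified by antibody-based AlphaScreen chemiluminescence.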
# CtBP-E1A blk = inhibitors of CtBP/E1A interaction; activity change, % (test concentration not listed); 0.49% of 340,000 active; AlphaScreen GST-E1A/His-CtBP binding, 1536-well; stronger effect = lower value; AID 651724; in the data active = activity change below about -65%; inconclusive = mostly about -30% to -63%; note: % is set by controls: 0 for no effect and ±100 for the full control effect
#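 Homogeneous bead-based format: GST-tagged E1A captured on glutathione donor beads, His-tagged CtBP on nickel acceptor beads; compounds precede bead addition by 2 h at 37 °C.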
# BAZ2B block = BAZ2B (human) inhibition; AID 504333; Potency, µM (top dose mostly 114 µM), for inactives: top-dose activity change, negative = inhibition, usual class: inhibitors; 4.4% of 360,000 active; AlphaScreen BAZ2B-H3K14Ac peptide displacement; Q9UIF8; note: potency is the fitted concentration of half-maximal effect; % is set by controls: 0 for no effect and ±100 for the full control effect; nearly all actives have a fitted effect of over 60% in size
#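 BAZ2B 50 nM plus b-H3(5-23)K14Ac 50 nM, PBS pH 7.4/0.01% Tween-20, 30 min RT; compound added (max 110 uM), 30 min RT; streptavidin donor/Ni-chelate acceptor beads 10 ug/mL final, 20 min dark; AlphaScreen read.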
# JMJD2A Tudor = blocks the human JMJD2A Tudor domain; O75164; AlphaScreen JMJD2A-Tudor / H3K4me3 peptide binding; Potency, µM (titrated, usually from 114 µM), inactives show at the top dose activity change, negative = inhibition, most hits filed as inhibitors; 4.4% of 390,000 active; AID 504339; note: potency is the fitted concentration of half-maximal effect; % is set by controls: 0 for no effect and ±100 for the full control effect; nearly all actives have a fitted effect of over 50% in size
# HP1b binding inh = HP1-beta chromodomain-methylated histone interaction inhibition | P83916 | AlphaScreen HP1-beta / biotin-H3K9me3 peptide binding | Potency, µM (highest dose often 114 µM), without a hit: top-dose activity change, negative = inhibition, hits mostly inhibitors | 0.56% of 390,000 active; note: potency is the fitted concentration of half-maximal effect; nearly all actives have a fitted effect of over 70% in size
# Target sequence (P83916 whole entry, looked up): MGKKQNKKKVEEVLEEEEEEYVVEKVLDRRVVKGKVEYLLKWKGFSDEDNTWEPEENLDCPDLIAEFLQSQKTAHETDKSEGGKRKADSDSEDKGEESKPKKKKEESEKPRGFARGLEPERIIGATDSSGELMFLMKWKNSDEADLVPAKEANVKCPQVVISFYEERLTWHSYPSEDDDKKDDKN
#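 HP1-beta protein (50 nM final) preincubated 30 min at room temperature with biotinylated H3(1-18)K9me3 peptide (50 nM) in PBS pH 7.4, 0.01% Tween-20, then compound added for 30 min. AlphaScreen streptavidin donor/nickel chelate acceptor beads (10 ug/mL final), 30 min dark, luminescence read.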
# * = called active by the depositor; ? = inconclusive; . = no result given; [ ] = remark or other dose. Unless noted, calls come from the whole dose curve; as a rule, active = well fitted inhibition curve with a large enough effect; inconclusive = small, poorly fitted or top-dose-only effect; inactive = no such curve, though single readings can be large or run the other way.
SMILES,Six1-Eya2 blk,G9a block,CtBP-E1A blk,BAZ2B block,JMJD2A Tudor,HP1b binding inh
O=C(NCC(c1ccco1)N1CCc2ccccc21)c1ccccc1F (centres undefined),-22.2,56.2µM*,-2.7,?,?,?
O=C(CCCc1ccncc1)c1ccccc1,4.9,.,10.3,.,0.0%,32.4%
OC(CNCc1ccccn1)c1ccccc1 (centres undefined),?,?,-14.3,22.4µM*,-7.4%[57.1 µM],60.0%
Oc1ccc(/C=N/NC(=S)N2CCOCC2)cc1,-16.0,50.1µM*,-8.1,-3.0%,-34.7%,-3.0%
c1ccc(NC(c2ccccc2)c2ccncc2)cc1 (centres undefined),22.5,31.6µM*,31.2,-0.5%,-9.8%,57.4%
O=C(CN1C(=O)CCC1=O)Nc1nc(-c2ccccn2)cs1,-87.6*,15.0%,?,5.62µM*,25.1µM*,27.0%
Cc1cccc(NCC(=O)NNC(=S)Nc2ccccc2)c1,-0.7,31.6µM*,-16.6,-3.0%,?,-14.8%
CCc1ccc2nc(NC(=O)c3ccc(N4C(=O)CCC4=O)cc3)sc2c1,-0.8,-2.5%[59 µM],1.2,0.0%,0.3%,26.7%
O=C(Cc1ccccc1)NNC(=S)Nc1ccc(Cl)cc1,3.9,?,-1.0,6.1%,-17.1%,7.4%
COc1cccc(C2NC(CCSC)(C(=O)O)C3C(=O)N(C(C)C)C(=O)C23)c1O (centres undefined),4.7,?,0.0,39.8µM*,-17.9%,62.1%
COc1ccc(N2CCN(C(=O)C3CCCN(S(=O)(=O)c4c(C)noc4C)C3)CC2)cc1 (centres undefined),-15.5,31.6µM*,-7.8,?,-33.4%,-9.8%
CCOC(=O)c1ccc(N/N=C/c2cc(Br)cc([N+](=O)[O-])c2O)cc1,-12.5,0.562µM*,-10.5,?,10µM*,?
CCC(Oc1ccccc1)C(=O)Nc1ccc(O)c(-c2nc3cc(C)ccc3o2)c1 (centres undefined),.,23.1%[59 µM],.,1.1%,2.0%,66.6%
CCOC(=O)CSC1=NC(=O)/C(=C\c2ccc(Cl)cc2)S1,2.0,35.5µM*,-8.6,-33.3%,?,14.4%
COc1ccc(/C=C2\COc3ccccc3C2=O)cc1OC,-15.9,-10.2%[59 µM],0.3,-2.7%,50.1µM*,-2.9%
COc1ccccc1N1CCN(S(=O)(=O)c2c(C(=O)N3CCOCC3)c(C)n(C)c2C)CC1,-0.6,-2.8%[59 µM],1.5,-22.2%,15.8µM*,-22.6%
CC(C(=O)Nc1ccc(Cl)cc1Cl)N1C(=O)NC2(CCCCCCC2)C1=O (centres undefined),-0.4,7.0%[12.7 µM],4.1,8.6%,2.3%,33.4%
CCCOC(=O)c1c(NC(=O)C2CCCO2)sc(C(=O)OC)c1C (centres undefined),-1.3,3.55µM*,-26.6,-5.9%,?,?
Cn1c(=O)c(=O)n(C)c2cc(NS(=O)(=O)c3ccc(Br)cc3)c(Cl)cc21,.,2.7%[59 µM],.,-11.9%,-14.4%,15.1%
CCCCN(C)S(=O)(=O)c1ccc(C(=O)Nc2nnc(CSC)o2)cc1,-10.5,.,-9.5,?,79.4µM*,26.7%
Oc1ccc2ccccc2c1C=NCc1ccccc1,-1.5,28.2µM*,-2.5,-35.9%,?,-0.5%
CCCCC1(Br)C(=O)N(c2ccccc2)N(c2ccccc2)C1=O,6.3,?,-14.8,?,17.8µM*,?
COc1ccc2c(c1)c1c(c(=O)n(-c3ccccc3C)c(=O)n1Cc1c(F)cccc1Cl)n2C,.,1.6%[59 µM],.,-2.0%,-11.4%,35.0%
COc1ccc(NC2CCCN(C(=O)CCn3cccn3)C2)cc1 (centres undefined),-2.9,-0.7%,-2.3,-19.5%,-15.7%,18.1%
Cc1nn(-c2ccccc2)c(Cl)c1/C=N/Nc1nc2ccccc2n1C,-19.8,50.1µM*,.,-37.8%,-34.3%,26.4%
SMILES,Six1-Eya2 blk,G9a block,CtBP-E1A blk,BAZ2B block,JMJD2A Tudor,HP1b binding inh
COc1ccc(NC(=O)c2cc(=O)c3ccc(C)c(C)c3o2)cc1Cl,.,-0.7%[59 µM],.,-2.2%,-5.6%,32.9%
O=C(Nc1nc(-c2ccccn2)cs1)C1CCCC1,?,?,-7.5,50.1µM*,?,-16.7%
CCOCCCn1c(=N)c(S(=O)(=O)c2ccc(Cl)cc2)cc2c(=O)n3cccc(C)c3nc21,.,1.5%[59 µM],.,-2.1%,-8.3%,18.7%
COc1ccc(C)cc1S(=O)(=O)N1CCCC(C(=O)NC2CC2)C1 (centres undefined),-0.5,44.0%,5.9,-1.7%,-0.7%,30.8%
Nc1ccccc1-c1ccc([N+](=O)[O-])cc1,3.2,.,-1.8,.,-27.6%,-25.0%
CC(=C/c1ccccc1)/C=N/NC(=O)c1cnccn1,3.9,21.5%,-1.1,6.1%,-6.2%,22.1%
Cn1c(=O)c(=O)n(C)c2cc(N3CCOCC3)c(NS(=O)(=O)c3ccc(Br)cc3)cc21,-9.1,35.5µM*,-12.1,?,?,-4.3%
C/C(O)=C(\C#N)c1nnc2n1CCCCC2,6.5,10µM*,10.8,56.2µM*,?,9.1%
CCN(CC)CCNC(=O)c1c(O)c2c([nH]c1=O)CCCC2,0.3,79.4µM*,5.8,-6.3%,-19.4%,21.8%
CCCn1c(N2CCN(CC(=O)c3c(C)n(C)c4ccccc34)CC2)nc2c1c(=O)[nH]c(=O)n2C,3.9,-37.5%,-6.2,1.2%,-13.7%,6.6%
Cc1ccc(-c2nc(NCc3ccco3)c3ccccc3n2)cc1,-3.6,?,.,-29.8%,-32.4%,-6.3%
O=C(Oc1cccc(C(=S)N2CCCCC2)c1)c1ccccc1,-1.3,?,.,-24.3%,-6.5%,18.5%
COC(=O)c1sc(NC(=S)NC(=O)c2cc(OC)c(OC)c(OC)c2)nc1C,4.2,70.8µM*,.,-8.4%,-6.8%,9.2%
CCN1C(=O)N/C(=C/c2ccc(C)o2)C1=O,-2.5,?,8.1,-34.7%,-31.4%,16.6%
Cc1cc(C)cc(NC(=O)c2sc3nc[nH]c(=O)c3c2C)c1,.,-16.1%[59 µM],.,-0.5%,-13.5%,19.5%[57 µM]
CC(=NNC(=O)c1ccncc1)c1ccccc1O,-70.6*,.,-75.0*,.,-25.5%,57.6%

# Source: PubChem BioAssay
